Measured potencies and affinities stand elsewhere.
Each compound was assayed against Kelch-like ECH-associated protein 1 (Homo sapiens) + Nuclear factor erythroid 2-related factor 2 (Homo sapiens) (UniProt Q14145+Q16236) (assay: Keap1-Nrf2 protein-protein interaction inhibitors, dose response, biochemical, fluorescence polarization, cherry-picked samples (AID 588683;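 also: Kelch domain of Keap1 binding a fluorescein-labelled 9mer Nrf2 peptide; more negative means stronger inhibition of peptide binding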)). Conditions: Keap1/Nrf2 peptide fluorescence polarization, plate reader; series mostly up to 26 µM; activity change, negative = inhibition: at the top concentration; call rule not given here.
Kelch-like ECH-associated protein 1 (Homo sapiens) + Nuclear factor erythroid 2-related factor 2 (Homo sapiens), sequence (Q14145 whole entry, looked up, the tested form may be a part): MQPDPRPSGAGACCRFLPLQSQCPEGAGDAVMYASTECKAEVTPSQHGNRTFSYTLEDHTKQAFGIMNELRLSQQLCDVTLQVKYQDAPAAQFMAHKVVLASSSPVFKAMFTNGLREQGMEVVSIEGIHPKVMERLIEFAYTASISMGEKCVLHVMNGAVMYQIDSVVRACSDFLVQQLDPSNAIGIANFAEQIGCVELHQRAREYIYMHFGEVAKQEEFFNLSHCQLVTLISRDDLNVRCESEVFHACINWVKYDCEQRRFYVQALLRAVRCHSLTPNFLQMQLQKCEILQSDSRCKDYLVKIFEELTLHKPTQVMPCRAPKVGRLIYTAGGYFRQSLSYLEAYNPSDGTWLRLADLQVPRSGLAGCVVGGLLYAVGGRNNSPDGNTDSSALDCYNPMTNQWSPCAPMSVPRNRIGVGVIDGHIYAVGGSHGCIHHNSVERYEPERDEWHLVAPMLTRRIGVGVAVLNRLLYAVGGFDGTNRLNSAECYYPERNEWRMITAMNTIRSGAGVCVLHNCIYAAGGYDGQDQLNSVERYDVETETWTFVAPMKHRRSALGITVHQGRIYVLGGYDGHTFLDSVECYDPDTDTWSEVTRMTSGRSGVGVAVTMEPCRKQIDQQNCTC
Kelch-like ECH-associated protein 1 (Homo sapiens) + Nuclear factor erythroid 2-related factor 2 (Homo sapiens), sequence (Q16236 whole entry, looked up, the tested form may be a part): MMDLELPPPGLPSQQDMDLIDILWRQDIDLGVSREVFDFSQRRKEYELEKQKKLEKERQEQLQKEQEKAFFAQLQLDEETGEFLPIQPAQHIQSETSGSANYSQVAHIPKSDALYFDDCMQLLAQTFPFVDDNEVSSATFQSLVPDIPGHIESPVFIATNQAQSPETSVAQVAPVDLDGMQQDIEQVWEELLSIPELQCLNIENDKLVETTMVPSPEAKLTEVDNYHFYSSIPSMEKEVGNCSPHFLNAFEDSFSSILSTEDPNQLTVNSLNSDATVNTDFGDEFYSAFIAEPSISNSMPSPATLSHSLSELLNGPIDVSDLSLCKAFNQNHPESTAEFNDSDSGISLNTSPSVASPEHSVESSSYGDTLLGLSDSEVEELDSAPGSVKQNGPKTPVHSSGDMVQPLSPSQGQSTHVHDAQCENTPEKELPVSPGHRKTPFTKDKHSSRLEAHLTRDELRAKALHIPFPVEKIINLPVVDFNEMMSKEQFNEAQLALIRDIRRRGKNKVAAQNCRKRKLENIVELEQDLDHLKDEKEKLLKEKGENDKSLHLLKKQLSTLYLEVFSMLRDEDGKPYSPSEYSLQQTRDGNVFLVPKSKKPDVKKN

Activity change, negative = inhibition, inactive:
COc1[nH]c(/N=C/c2ccccc2)c(C#N)c1C#N 3.73%
CC(Sc1nc2ccccc2s1)C(=O)Nc1nnc(C(C)C)s1 (configuration not stated) -5.87%
CC1(C)CC(=O)C(N=Nc2c(F)cccc2F)=C(O)C1 1.16%
CC1CCN(C(=O)Cn2cc(C(F)(F)F)ccc2=O)c2ccccc2S1 (configuration not stated) 2.04%
O=S(=O)(O)c1ccc(O)c2cc(Nc3ccccc3)ccc12 -3.04%
COc1ccc(/C=N/N=C2/CC(C)(C)Cc3n[nH]c(=O)cc32)cc1 -23.3%
COc1ccc(C(=O)c2ccsc2N)cc1 -4.13%
Clc1ccc(C2=CC(c3ccco3)n3ncnc3N2)cc1 (configuration not stated) -20.5%
Cc1ccc(NC(=S)NCc2ccc(F)cc2)c(C)c1 17%
CCOC(=O)c1c(C)oc2c1c(C=NCCO)c(O)c1ccccc12 -7.78%
Nc1c(Cl)ncnc1NCc1ccccc1 -12.4%
Cc1ccc(S(=O)(=O)N2CCCCC2)cc1NC(=O)c1ccccc1Cl -12.1%
Cc1ccccc1NC(=O)c1sc(NC(=O)C2CC2)nc1C -1.61%
COc1ccc(N(Cc2ccccc2)S(=O)(=O)c2cccc(C(=O)Nc3ncccc3C)c2)cc1 -5.02%
O=S(=O)([O-])CCC[n+]1c(SCCCS(=O)(=O)O)sc2ccc(Cl)cc21 -4.67%
CCN1/C(=C\c2ccc3ccccc3[n+]2CC)Sc2cc(C)ccc21 37%
COCCCNc1nc(N)c([N+](=O)[O-])c(Nc2cc(OC)ccc2OC)n1 0.954%
CCCN1CNC(=S)N(c2cc(C)ccc2C)C1 -10%
Cc1ccc(C)c(N2CCN(C(=O)c3cc4ccccn4n3)CC2)c1 -1.58%
CNC(=O)C1CC(=O)N(c2ccc(OCC(=O)Nc3ccc(F)cc3)cc2)C1 (configuration not stated) 9.29%
CC(=O)Nc1ccc2c(c1)N(C(=O)CN(C)C)c1ccccc1CC2 -6.21%
OC(Cc1ccncc1)(c1ccccc1)c1ccccc1 -9.67%
CCCCN1C(=O)/C(=C2/Sc3ccccc3N2C)S/C1=N\c1ncn[nH]1 55.7%
COc1cc(Cl)c(C)cc1NCC(=O)Nc1cccc(S(=O)(=O)N2CCCC2)c1 -4.11%
CCOC(=O)c1c(=O)n(O)c2ccc(OC)cc2[n+]1[O-] -18.5%
O=C(C1=NN(c2ccccc2)C2C(=O)N(c3ccccc3)C(=O)C12)c1ccccc1 (configuration not stated) 13%
CCOC(=O)C(C)(C)N(Cc1ccccc1C)S(=O)(=O)c1ccc(Cl)c([N+](=O)[O-])c1 -14.5%
Cc1nc(-c2ccc(S(=O)(=O)N3CCCN(CCc4ccccc4)CC3)s2)cs1 -12.4%
Oc1cc(NCCN2CCOCC2)cc2cccnc12 -2.56%
CCOc1ccc(OCCCC(=O)N(CC)CC(=O)Nc2c(F)cccc2F)cc1 1.23%
CN(C)CCNC(=O)c1c(NC(=O)c2ccccc2)sc2c1CCCC2 -1.66%
O=C(Cc1ccc(S(=O)(=O)N2CCCC2)s1)Nc1nc2c(s1)CCCC2 -0.217%
Fc1ccc(C2=CC(c3ccco3)n3ncnc3N2)cc1 (configuration not stated) -8.23%
COc1ccc2c(c1)c1nc3ccccc3nc1n2CC(=O)OC(C)C -4.13%
C=CCOc1ccc(C=NNc2ccc(S(=O)(=O)Nc3ccccc3C(=O)O)cc2[N+](=O)[O-])cc1OC -0.849%
O=C(NCCOCc1ccc(Cl)cc1)c1ncn[nH]1 -12.4%
CCOc1ccc(C(=O)COC(=O)c2nn(CC)c(=O)c3ccccc23)cc1 -7.02%
